Screening results as filed in PubChem BioAssay.
Most compounds without a hit are left out; they make up all but 20% or so of the library.
Cycloheximide cs: Cycloheximide Counterscreen for Small Molecule Inhibitors of Shiga Toxin. cell reporter, cycloheximide protein synthesis inhibition counterscreen. max response, %. 300,000 compounds, 12% hits. AID 2314, 2010; in the data active means max response mostly above about 13%, no sharp cut-off; inactive means mostly below about 14%; further: read at 38.3 µM for the half of the compounds with a filed dose; 0% is about no effect
Pf growth 96h: Primary qHTS for delayed death inhibitors of the malarial parasite plastid, 96 hour incubation; P. falciparum luciferase reporter growth, 96 h; Potency, µM (series often up to 28.7 µM), without a hit: at the highest dose activity change, negative = inhibition, most hits filed as inhibitors; AID 504834, 2011; 320,000 compounds, 6.9% hits; further: potency means the concentration at half of the fitted maximal effect; on the % scale 0 is the no-effect control and ±100 the full control effect
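Erythrocytes infected with luciferase-expressing P. falciparum were dispensed at 2% hematocrit and 0.05% parasitemia (final), then incubated with compounds 96 hours at 37 C in 5% CO2. Luminescence after detection reagent addition reported growth.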
HCMV antiviral: qHTS Assay for inhibitors of the human cytomegalovirus (HCMV) | AID 1259415, 2018 | 410,000 compounds, 4.5% hits | activity change, negative = inhibition, % at 57.5 µM | HFF cells, HCMV-luciferase reporter, 72 h; stronger effect = lower value; in the data active means activity change below about -60%; inconclusive means no clear call, values can overlap the other calls; inactive means above about -39%; further: on the % scale 0 is the no-effect control and ±100 the full control effect
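Cell-based, HFFs, 1000 cells/well, 16 h 37C; cpds in DMSO + HCMV-luc, MOI 1 PFU/cell; 72 h 37C; OneGlo luminescence after 5 min RT; norm. to buffer vs Salinomycin 10uM.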
Pf growth 48h: Primary qHTS for delayed death inhibitors of the malarial parasite plastid, 48 hour incubation; AID 504832, 2011; Potency, µM (top dose mostly 28.7 µM), for inactives: top-dose activity change, negative = inhibition, hits mostly inhibitors; 310,000 compounds, 5.9% hits; P. falciparum luciferase growth in erythrocytes, 48 h; further: potency means the concentration at half of the fitted maximal effect; on the % scale 0 is the no-effect control and ±100 the full control effect
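Erythrocytes infected with P. falciparum carrying an integrated firefly luciferase reporter (2% hematocrit, 0.1% parasitemia final) were exposed to compounds in RPMI 1640 with 0.5% Albumax at 37 C, 5% CO2. Growth inhibition was scored as reduced luminescence.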
Shiga inhibitor: A qHTS for Small Molecule Inhibitors of Shiga Toxin | inhibition, % at 38.7 µM | Vero cells, Shiga toxin protein synthesis inhibition reporter | 290,000 compounds, 9.2% hits; in the data active means inhibition mostly above about 28%, no sharp cut-off; inactive means mostly below about 43%; further: 0% is about no effect
Active calls of the source: *; u = inconclusive; x = no result shown. Unless noted, the call rests on the fitted dose curve; in most records, active means well fitted inhibition curve with a large enough effect; inconclusive means small, poorly fitted or top-dose-only effect, or another doubt; inactive means no such curve, though single readings can be large or run the other way.

SMILES	Cycloheximide cs	Pf growth 96h	HCMV antiviral	Pf growth 48h	Shiga inhibitor
CC(=O)Nc1ccc(Cl)cc1C(=O)c1ccc[nH]1	x	x	-18.1	x	x
O=[N+]([O-])c1cc([As](=O)(O)c2ccc(O)c([N+](=O)[O-])c2)ccc1O	4.6	2.94µM*	-15.5	4.65µM*	-7.6
C/C(=N\NC(=O)c1c(Cl)c(C)nn1C)c1cccc(NC(=O)c2cccc(F)c2)c1	2.1	u	8.1	u	13.4
C=CCn1c(=O)c(C(=O)Nc2ccccc2S(N)(=O)=O)c(O)c2ccccc21	30.6*	60.1%	37.1	72.8%	72.5*
Cc1ccc(S(=O)(=O)N2CCCCC2)cc1C(=O)N1C(C)CCCC1C (configuration not stated)	x	x	-20.0	x	x
O=C(c1ccc2c(c1)OCO2)c1cn(Cc2ccc(Cl)cc2)c2ccc(F)cc2c1=O	x	x	-8.5	x	x
COc1ccc2c(c1)-c1c(ssc1=S)C(C)(C)N2S(=O)(=O)c1ccc(C)cc1	-3.4	u	2.2	u	6.0
COc1cc(C(=O)OCc2csc(CC(=O)Nc3ccccc3C)n2)ccc1OCC(C)C	x	9.28µM*	-12.4	13.1µM*	x
CSc1ncc(C(C)=O)c(C)n1	-1.1	36.6%	-7.0	-6.4%	7.4
CN1CCN(CCOc2ccc(-c3ccccc3)cc2)CC1	46.2*	u	14.4	u	85.8*
Cc1cc(C)n(-c2ccc(NC(=O)C3CCCCN3C(=O)c3occc3C)cc2)n1 (configuration not stated)	-5.8	5.8%	-2.9	-14.7%	-17.5
CC(C)c1ccccc1	x	47.1%	5.7	9.1%	x
Cc1cc(C)cc(NC(=O)C2CCN(c3cnccn3)CC2)c1	6.9	-0.6%	18.8	-19.3%	-2.8
Cc1cccc(C(=O)Nc2ccc(NC(=O)c3cccc(C)c3)cc2)c1	x	x	-27.7	x	x
COc1ccc(CN2Cc3cnnn3-c3ccccc3C2C#N)cc1 (configuration not stated)	x	x	-110.2*	x	x
COc1ccccc1N1CCN(/N=C(\C)c2ccc(O)cc2)CC1	28.1*	170.7%	-23.8	75.2%	43.4*
Cc1cc(C)n2nc(C(=O)N/N=C/c3ccccc3Cl)nc2n1	7.1	-19.6%	68.6	-5.0%	18.0
CN(Cc1ccc(Cl)c(Cl)c1)C(=O)CN1C(=O)NC2(CCCC2)C1=O	x	14.9%	-7.1	u	x
O=C([O-])c1cc(-c2ccccc2)cc(-c2ccccc2)[n+]1Cc1ccccc1	x	0.522µM*	-78.9*	0.522µM*	x
CCN1C(=O)CC(N2CCN(C(c3ccccc3)c3ccccc3)CC2)C1=O (configuration not stated)	-2.3	x	24.4	u	-24.2
O=C(NCc1cccnc1)c1csc([C@@H]2C[C@H](O)[C@@H](CO)O2)n1	x	x	1.5	x	x
O=[N+]([O-])c1cc(Cl)c(O)c(-[n+]2c(-c3ccccc3)cc(-c3ccccc3)cc2-c2ccccc2)c1	1.6	u	-75.0*	u	-2.0
CCCCn1c(NS(=O)(=O)c2ccc(C)cc2)c(S(=O)(=O)c2ccccc2)c2nc3ccccc3nc21	-4.7	4.15µM*	-29.1	u	-4.9
NC(=Nc1ccc(N)cc1)C(N)=Nc1ccc(N)cc1	-3.9	u	-65.5*	32.0%	-2.9
CCOCCCNC(=O)c1ccc2c(c1)N=C(CC)c1cc(Br)ccc1S2	-3.2	u	-88.5*	4.15µM*	-17.8
SMILES	Cycloheximide cs	Pf growth 96h	HCMV antiviral	Pf growth 48h	Shiga inhibitor
COc1cccc(C(=O)Cn2c(NCCCO)nc3ccccc32)c1	-1.4	87.4%	24.3	-38.2%	x
Clc1ccc(C(Cn2ccnc2)OCc2c(Cl)cccc2Cl)c(Cl)c1 (configuration not stated)	x	2.94µM*	-64.4*	2.33µM*	x
O=C(NCCCCCCNC(=O)c1cncc(O)c1)c1cncc(O)c1	-5.0	2.2%	-17.5	81.3%	2.8
COc1ccc(/C=C2\SC(=S)N(N3C(=O)CCC3=O)C2=O)cc1O	-7.0	u	77.0	2.9%	-11.3
Cc1ccc(SCc2nc(N)nc(Nc3ccccc3C)n2)c(C)c1	17.2	u	-61.0*	2.2%	47.3*
CCOC(=O)c1c(N)n(-c2ccc(N)cc2)c2nc3ccccc3nc12	-1.6	u	u	u	14.7
CCOC(=O)c1ccc(Nc2ccc(-c3ccc(OC)c(OC)c3)nn2)cc1	1.4	-5.4%	-20.3	11.7µM*	-3.4
COc1ccc(Cn2nnnc2C(c2ccccn2)N2CCN(c3cc(Cl)ccc3C)CC2)cc1 (configuration not stated)	-1.7	x	-24.4	11.7µM*	4.5
CC(C)(C)Nc1nc(NC(C)(C)C)nc(-n2ccnc2)n1	-0.9	u	-14.8	1.31µM*	-10.6
O=C(Nc1ccc(S(=O)(=O)N2CCCC2)cc1)c1ccc([N+](=O)[O-])cc1	2.2	u	8.5	u	-3.4
CCn1c(=O)cc(OCC(=O)Nc2ccccc2N2CCN(C)CC2)c2ccccc21	4.1	9.28µM*	1.8	x	-7.9
COC(=O)C1=C(C)N(Cc2cccc(C(F)(F)F)c2)C(=NCc2ccc(C(F)(F)F)cc2)NC1c1ccc(F)cc1 (configuration not stated)	x	x	-101.0*	x	x
Cc1cc(C)cc(NC(=O)CSc2n[nH]c(-c3cccnc3)n2)c1	-3.2	5.2%	-3.1	-1.9%	-3.7
Cc1cccc(NC(=O)c2ccc(Cl)c(S(=O)(=O)N3CCc4ccccc43)c2)n1	x	11.7µM*	-64.9*	11.7µM*	x
COc1cccc(NC(=O)Nc2ccc3c(c2)nnn3C)c1	31.6*	u	-7.4	61.3%	59.0*
CNc1ncn(-c2c(C)cccc2C)c(=O)n1	x	x	-98.7*	x	x
O=C(c1ccco1)N1CCN(CC(O)COc2ccc(Br)cc2)CC1 (configuration not stated)	1.9	-1.5%	-30.9	22.2%	-11.6
CCc1ccc[n+](-c2[nH]c(=O)sc2/C=N/N=C(\[O-])c2cccnc2)c1	13.3	-25.0%	-36.8	0.4%	-2.8
CN(C)CCCNCC(=O)Nc1ccc(Cl)cc1C(=O)c1ccccc1	14.3	-30.3%	-3.6	3.7µM*	-13.4
COc1ccccc1N1CCN(/N=C/c2ccc(O)c(O)c2)CC1	38.0*	0.7%	-35.8	19.0%	55.2*
CCSc1c([N+](=O)[O-])c(=O)n(-c2ccccc2)c2ccccc12	x	x	-3.7	x	x
